# From PubChem BioAssay AID1963822 (ICCB-Longwood Screening Facility, Harvard Medical School, 2024)
# Out of some 55,000 compounds screened, about 90 (0.2%) were called active. No rule for the calls is given here. The full list was thinned out, with actives kept by preference.
# Experiment: anaerobic choline-dependent bacterial growth inhibition – minimal medium, absorbance (AID 1963822)
# Settings: Gram-negative bacterium anaerobic choline minimal medium
# [1] = measured here: choline growth z-score, timepoint 1, stronger effect = lower value
SMILES,z-score (stronger effect = lower value),z-score [1]
CCC(C(=O)Nc1ccccc1OC)n1nc(-c2ccccc2)ccc1=O (stereo not drawn),0.41 (inactive),-0.44
O=C(NCCCN1CCCCC1)c1cc2n(n1)CCCN(Cc1ccc(F)cc1)C2=O,0.15 (inactive),-0.23
CCC(=O)Nc1nc2cc(NC(=O)Nc3cccc(Cl)c3)ccc2s1,0 (inactive),-0.84
COc1ccc(NC(=O)c2cccc(-c3nc(-c4ccc(F)cc4)no3)c2)cc1OC,-1 (inactive),-0.62
Cc1nc(N2CCC(C(=O)N3CCOCC3)CC2)c2c(C)c(C)oc2n1,-0.5 (inactive),-0.48
CCOc1ccc(NC(=O)NCCn2c(C(F)(F)F)nc3ccccc32)cc1,0.3 (inactive),0.45
O=C(Cc1csc(NC(=O)Nc2ccc(Cl)cc2)n1)Nc1cccc(Cl)c1,-2.04 (active),-1.2
O=C(O)c1c[nH]c2ccc(S(=O)(=O)NC3CCCCNC3=O)cc2c1=O (stereo not drawn),1.32 (inactive),1.13
COc1ccc(-c2cc3nc(C)cc(N4CCOCC4)n3n2)cc1OC,0.32 (inactive),-0.41
CCOC(=O)c1cnn(CCOC(=O)COC)c1NC(=O)COC,0.06 (inactive),0.2
O=C(c1nnc(-c2ccc(S(=O)(=O)N3CCCC3)cc2)o1)N1CCCC1,0.25 (inactive),0.12
c1ccc(CCNc2c3c(nc4nncn24)CCC3)cc1,0.56 (inactive),0.78
O=S(=O)(c1ccccc1)c1ccc(N2CCN(c3ccccc3)CC2)nn1,-0.18 (inactive),-1.06
COc1ccc(-c2nn(-c3ccccc3)cc2C2CC(c3ccccc3)=NN2S(C)(=O)=O)cc1 (stereo not drawn),0.58 (inactive),0.97
COC(=O)c1cc(S(=O)(=O)N2CCCC2C(=O)N2CCc3ccccc32)cn1C (stereo not drawn),-0.38 (inactive),-0.18
O=C(NC1CC1)c1snc(-c2ccccn2)c1NC(=O)C1CC1,0.58 (inactive),1.01
O=C(NCc1ccc2c(c1)OCO2)c1ccc(-c2noc(C3CC3)n2)cc1,0.36 (inactive),0.22
O=C(O)c1cc(N2CCN(c3ccc(Cl)cc3)CC2)ccc1NC(=O)C1CCC1,0.22 (inactive),0.14
COc1ccc(-c2noc(-c3ccc[nH]c3=O)n2)cc1OC,1.32 (inactive),1.18
COC(=O)CSc1nc2cc(-c3ccccc3)sc2c(=O)n1C,0.31 (inactive),0.31
COc1ccc(OC)c(CNC(=O)C2CCCN(c3ncnc4c3oc3ccccc34)C2)c1 (stereo not drawn),-0.39 (inactive),-0.94
O=C(Nc1ccc2c(c1)OCCO2)c1cccc(Oc2ccnc(-c3ccc(F)cc3)n2)c1,-0.1 (inactive),0.77
CN1CCN(CCNC(=O)c2cnc3sc4c(n3c2=O)CCC4)CC1,-0.87 (inactive),-0.3
COc1ccc(NC(=O)CSc2nc3ccccc3n2Cc2ncc(C)c(OC)c2C)cc1,0.8 (inactive),0.74
CCOc1ccc(CNC(=O)C2(NS(=O)(=O)c3cccc4cccnc34)CCCCC2)cc1,0.35 (inactive),0.16
COC(=O)Cn1nc2c(-c3nc(-c4ccc(Cl)cc4)no3)cccn2c1=O,-0.55 (inactive),-1.3
O=C(c1cc2cc(Cl)ccc2[nH]1)N1CCCN(c2ccc(=O)n(-c3ccccc3)n2)CC1,-1.08 (inactive),-1.54

SMILES,z-score (stronger effect = lower value),z-score [1]
CCOc1cc(-c2noc(CCCC(=O)Nc3cccnc3)n2)ccc1OC,-0.11 (inactive),-0.21
O=C(NC1CCCc2ccccc21)c1ccc(-c2cc(N3CCOCC3)ncn2)cc1 (stereo not drawn),0.49 (inactive),-1.29
CC(C)n1cnc(S(=O)(=O)N2CCC(C(=O)N3CCCC3)CC2)c1,0.57 (inactive),-0.23
Cc1ccc(C2C3=C(CCCC3=O)Nc3ccccc3N2C(=O)c2ccccc2)cc1 (stereo not drawn),-0.78 (inactive),0.3
O=C(CN1C(=O)CSc2ccc(S(=O)(=O)N3CCCC3)cc21)Nc1cccnc1,0.64 (inactive),0.19
COc1ccc(C2CC(c3c(O)n(C)c(=O)n(C)c3=O)=NN2)cc1 (stereo not drawn),0.56 (inactive),0.56
COc1cccc(-c2nn(Cc3ccc(C)cc3)c(=O)c3noc(C)c23)c1,1.18 (inactive),-0.21
COc1cc(OC)cc(C(=O)Nc2nc(CC(=O)Nc3ccc(OC)c(OC)c3)cs2)c1,-0.43 (inactive),-0.34
COc1ccccc1N1CCN(c2ccc(=O)n(CC(=O)NCc3ccccn3)n2)CC1,-0.67 (inactive),-0.7
COc1cccc(-n2ccnc2SCc2nc(-c3ccccc3)no2)c1,0.5 (inactive),0.33
COc1ccc(NC(=O)C2CCN(C(=O)c3ccc(-c4noc(C)n4)cc3)CC2)cc1OC,0.58 (inactive),-0.71
O=C(CN(Cc1ccccc1)S(=O)(=O)c1ccc(Br)cc1)N1CCN(c2ccc(F)cc2)CC1,0.95 (inactive),0.76
Cc1cc(C)c2nc(C)cc(C(=O)NC3CC3)c2c1,1.05 (inactive),0.53
COc1ccc2nc(-n3nc(C)c4c3NC(=O)CC4c3cc(Br)ccc3OC)sc2c1 (stereo not drawn),-0.06 (inactive),0.15
O=c1c(S(=O)(=O)c2ccc(F)c(Cl)c2)c[nH]c2c(F)cc(Cl)cc12,-1.66 (inactive),-1.06
COCc1cc(C)nc2sc3c(c12)NC(C)N(c1ccc(C)cc1)C3=O (stereo not drawn),-0.14 (inactive),-1.91
CCOC(=O)C1CCCN(C(=O)Cn2c(=O)c3ccccc3n3c(=S)sc(-c4ccccc4)c23)C1 (stereo not drawn),0.91 (inactive),0.36
COc1ccc(Cn2c(CCC(=O)Nc3cccc(C)c3C)nc3cccnc32)cc1,0.59 (inactive),0.56
CCC1(CC)Cc2ccccc2-c2[nH]c(=O)n(CC3=CCCO3)c(=O)c21,0.12 (inactive),-1.14
COc1cccc(C2Nc3ccc(Cl)cc3[C@H]3OCCC[C@@H]23)c1OC (stereo partly drawn),1.2 (inactive),2.03
Cc1nc(-c2cc(S(=O)(=O)N3CCN(c4ccccc4F)CC3)c(C)s2)cs1,1.43 (inactive),0.83
Cc1noc2c1C(c1ccc(Cl)cc1)C1=C(CC(c3ccc(O)cc3)CC1=O)N2 (stereo not drawn),-1.06 (inactive),0.58
O=C(COc1ccccc1)Nc1noc(-c2ccc(Cl)cc2)n1,-0.07 (inactive),-0.68
Cn1c(=O)n(-c2ccc(F)cc2)c2nc(-c3cccc(F)c3)nc(C(N)=O)c21,-0.47 (inactive),0.68
Cc1[nH]nc2c1C(C(=O)c1cccc(Cl)c1)CC(=O)N2 (stereo not drawn),0.36 (inactive),0.1
CC1CCN(CCCNC(=O)Cc2ccc(NC(=O)N3CCSc4ncccc43)cc2)CC1,1.04 (inactive),0.79
CCN1C(=O)c2ccccc2Sc2cc(-c3noc(-c4ccc5c(c4)OCO5)n3)ccc21,0.5 (inactive),0.22

SMILES,z-score (stronger effect = lower value),z-score [1]
CCc1ccc(-c2ccc(=O)[nH]n2)cc1S(=O)(=O)N1CCOCC1,-0.21 (inactive),-0.65
CCOc1ccc(S(=O)(=O)NC(C)C)cc1-c1nc(C)no1,0.37 (inactive),-1.19
O=C(NCCc1cscn1)[C@H]1CSCN1C(=O)c1ccccc1,0.46 (inactive),0.42
O=S(=O)(Nc1ccc(F)cc1)c1cc(-c2noc(C3CC3)n2)cs1,0.08 (inactive),-0.4
COC(=O)c1cnc(N(C)C2CCCCC2)c2ccccc12,0.22 (inactive),-0.03
Cc1ccc(/C=C/c2nc(-c3ccc4c(c3)[nH]c(=O)c(=O)n4C(C)C)no2)cc1,0.12 (inactive),-0.05
Cn1c(=O)oc2cc(S(=O)(=O)N3CCC4(CC3)Nc3cc(F)ccc3-n3cccc34)ccc21,-0.55 (inactive),0.11
CC(C)CSc1nn(C)c2nc3c(c(=O)n12)C(C)(C)Cc1ccccc1-3,0.12 (inactive),-0.98
CC(C)c1nnc2ccc(N3CCN(C(C)C)CC3)nn12,0.55 (inactive),-2.47
CCOc1ccc(N2CCCCn3c2nc2c3c(=O)n(CCC(C)C)c(=O)n2C)cc1,-0.58 (inactive),0.29
O=C(Cc1nnc(NC(=O)Nc2cccc(Cl)c2)s1)NCc1ccccc1,0.49 (inactive),0.9
O=C(CCc1nc(CSc2nnc(-c3ccccc3)o2)no1)Nc1ccc(F)c(Cl)c1,-0.29 (inactive),-0.24
Cc1nc(-c2csc(S(=O)(=O)NCc3ccccc3Cl)c2)sc1C,-0.96 (inactive),-0.18
Cc1cc(C)n(CCc2nc(-c3ccc(Cl)cc3)no2)n1,-0.52 (inactive),-1.19
CCCN(CCC)CCNc1cc(C)nc2c(-c3ccccc3OC)c(C)nn12,1.1 (inactive),-0.02
O=C(NCCC1=CCCCC1)C1CCN(c2cc(-c3cccc(F)c3)ncn2)CC1,1.01 (inactive),0.77
CN(C)C(=O)c1cc2c(s1)CCC(C(=O)N(C)C)C2 (stereo not drawn),0.34 (inactive),0.33
CCC(C)(C)NC(=O)CN(C)S(=O)(=O)c1cc2c(cc1Cl)NC(=O)CO2,0.45 (inactive),-0.29
CS(=O)(=O)NC1CCN(C(=O)C2CCCC2)C1 (stereo not drawn),0.08 (inactive),0.92
COc1cccc(CSc2nc3c(-c4ccccc4)c[nH]c3c(=O)[nH]2)c1,0.44 (inactive),-0.28
CCSc1nc2ccc(NS(=O)(=O)Cc3cc(C)ccc3C)cc2s1,1.35 (inactive),0.62
COc1ccc(-c2cc(Oc3cccc(C(=O)NC4CCCCC4)c3)ncn2)cc1,1.55 (inactive),1.41
COc1ccc2cc3c(nc2c1)N(C(=O)c1ccc(OC)c(OC)c1)CC3,0.77 (inactive),0.04
CC(=O)Nc1ccc(S(=O)(=O)N2CCN(Cc3nc4cccnc4n3-c3ccc(C)cc3)CC2)cc1,0.91 (inactive),-0.17
Cc1ccc(-c2cc(C(=O)N3CCN(C)CC3)no2)cc1C,-2.15 (inactive),-1.67
